From PubChem BioAssay (NCATS)
Records with an inconclusive call do not appear. Active and inactive are the calls of the source. Calls come from the whole dose curve; as a rule, active = well fitted curve in the direction sought with a large enough effect; inconclusive = small, poorly fitted or top-dose-only effect, or another doubt; inactive = no such curve, though single readings can be large; an effect the other way counts as inactive or inconclusive.

How the values were obtained:
[1] = Quantitative High-Throughput drug screen in 47 multiple myeloma cell lines against the NCATS MIPE library collection: KMM1_JCRB cell viability assay (AID 1918960); note: nearly all actives have a fitted effect of over 30% in size
Procedure, shortened: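 CellTiter-Glo luminescence after 48 h exposure gives viability, scaled between DMSO-only (100%) and media-only (0%) controls. Library compounds are pinned onto 500 myeloma cells per well, incubated at 37C with 5% CO2.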

[2] = Quantitative High-Throughput drug screen in 47 multiple myeloma cell lines against the NCATS MIPE library collection: KHM11_PLB cell viability assay (AID 1918962); note: nearly all actives have a fitted effect of over 35% in size
Procedure, shortened: (§1)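 Relative luminescence from CellTiter-Glo served as the viability signal, referenced to DMSO-treated (100%) and cell-free medium (0%) controls. Treatment lasted 48 hours at 37C with 500 cells per well.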

[3] = Quantitative High-Throughput drug screen in 47 multiple myeloma cell lines against the NCATS MIPE library collection: JIM3_ECACC cell viability assay (AID 1918963; note: nearly all actives have a fitted effect of over 35% in size)
Procedure, shortened: as §1

[4] = Quantitative High-Throughput drug screen in 47 multiple myeloma cell lines against the NCATS MIPE library collection: JIM1_ECACC cell viability assay (AID 1918964)
Procedure, shortened: (§2)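 CellTiter-Glo ATP luminescence gave viability after 48 h compound treatment at 37C of 500 multiple myeloma cells per well. Normalisation used DMSO-only wells as 100% and media-only wells as 0% viability; primary qHTS of approved and investigational drugs.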

[5] = Quantitative High-Throughput drug screen in 47 multiple myeloma cell lines against the NCATS MIPE library collection: INA6_PLB cell viability assay (AID 1918965; note: nearly all actives have a fitted effect of over 55% in size)
Procedure, shortened: as §1

[6] = Quantitative High-Throughput drug screen in 47 multiple myeloma cell lines against the NCATS MIPE library collection: JJN3_DSMZ cell viability assay (AID 1918966; note: nearly all actives have a fitted effect of over 50% in size)
Procedure, shortened: as §2

[7] = Quantitative High-Throughput drug screen in 47 multiple myeloma cell lines against the NCATS MIPE library collection: H1112_PLB cell viability assay (AID 1918967; note: nearly all actives have a fitted effect of over 30% in size)
Procedure, shortened: as §2

[8] = Quantitative High-Throughput drug screen in 47 multiple myeloma cell lines against the NCATS MIPE library collection: Karpas25_ECACC cell viability assay (AID 1918968; note: nearly all actives have a fitted effect of over 35% in size)
Procedure, shortened: as §2

[9] = Quantitative High-Throughput drug screen in 47 multiple myeloma cell lines against the NCATS MIPE library collection: KMS12BM_JCRB cell viability assay (AID 1918971); note: nearly all actives have a fitted effect of over 35% in size
Procedure, shortened: (§3)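 Myeloma cells (500 per well) were exposed to MIPE 4.0 compounds by pin transfer and incubated 48 hours at 37C, 5% CO2. Viability was read as ATP by CellTiter-Glo luminescence, normalised to DMSO (100%) and media-only (0%) wells.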

[10] = Quantitative High-Throughput drug screen in 47 multiple myeloma cell lines against the NCATS MIPE library collection: KMS20_JCRB cell viability assay (AID 1918973); note: nearly all actives have a fitted effect of over 45% in size
Procedure, shortened: as §2

[11] = Quantitative High-Throughput drug screen in 47 multiple myeloma cell lines against the NCATS MIPE library collection: KMS21BM_JCRB cell viability assay (AID 1918974); details: ATP luminescence, 48 h; viability: at 45.8 µM (top of the series)
Procedure, shortened: as §2

[12] = Quantitative High-Throughput drug screen in 47 multiple myeloma cell lines against the NCATS MIPE library collection: MOLP8_DSMZ cell viability assay (AID 1918977); note: nearly all actives have a fitted effect of over 45% in size
Procedure, shortened: (§4)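 Readout: median RLU from CellTiter-Glo after 5 min at room temperature. Preceding step was 48 h drug treatment of 500 cells/well at 37 °C, 5% CO2, with DMSO-only and media-only control wells.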

[13] = Quantitative High-Throughput drug screen in 47 multiple myeloma cell lines against the NCATS MIPE library collection: NCIH929_DSMZ cell viability assay (AID 1918978); note: nearly all actives have a fitted effect of over 35% in size
Procedure, shortened: as §4

[14] = Quantitative High-Throughput drug screen in 47 multiple myeloma cell lines against the NCATS MIPE library collection: OCIMY1_PLB cell viability assay (AID 1918979); note: nearly all actives have a fitted effect of over 35% in size
Procedure, shortened: as §4

[15] = Quantitative High-Throughput drug screen in 47 multiple myeloma cell lines against the NCATS MIPE library collection: MM1S_ATCC cell viability assay (AID 1918980); note: nearly all actives have a fitted effect of over 45% in size
Procedure, shortened: as §4

[16] = Quantitative High-Throughput drug screen in 47 multiple myeloma cell lines against the NCATS MIPE library collection: Karpas417_ECACC cell viability assay (AID 1918961); details: Karpas417 myeloma viability, CellTiter-Glo ATP luminescence, 48 h; viability (% of DMSO): at 45.8 µM (top of the series)
Procedure, shortened: as §1

[17] = Quantitative High-Throughput drug screen in 47 multiple myeloma cell lines against the NCATS MIPE library collection: KMS27_JCRB cell viability assay (AID 1918970); details: KMS27 myeloma cells, CellTiter-Glo ATP viability, 48 h; viability (% of DMSO): at 45.8 µM (top of the series); note: nearly all actives have a fitted effect of over 30% in size
Procedure, shortened: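 Myeloma cells (500 per well) were exposed to MIPE 4.0 compounds for 48 h at 37 °C, 5% CO2; viability was read as ATP luminescence with CellTiter-Glo, normalized to DMSO-only (100%) and media-only (0%) wells.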

[18] = Quantitative High-Throughput drug screen in 47 multiple myeloma cell lines against the NCATS MIPE library collection: KMS12PE_JCRB cell viability assay (AID 1918972); note: nearly all actives have a fitted effect of over 30% in size
Procedure, shortened: as §1

[19] = Quantitative High-Throughput drug screen in 47 multiple myeloma cell lines against the NCATS MIPE library collection: MMM1_PLB cell viability assay (AID 1918976); note: nearly all actives have a fitted effect of over 35% in size
Procedure, shortened: as §4

[20] = Quantitative High-Throughput drug screen in 47 multiple myeloma cell lines against the NCATS MIPE library collection: KMS26_JCRB cell viability assay (AID 1918975); note: nearly all actives have a fitted effect of over 45% in size
Procedure, shortened: as §3
Potency is the fitted concentration of half-maximal effect.

| Structure (SMILES) | Potency [1] | Potency [2] | Potency [3] | Potency [4] | Potency [5] | Potency [6] | Potency [7] | Potency [8] | Potency [9] | Potency [10] | Potency [11] | Potency [12] | Potency [13] | Potency [14] | Potency [15] | Potency [16] | Potency [17] | Potency [18] | Potency [19] | Potency [20] |
| --- | --- | --- | --- | --- | --- | --- | --- | --- | --- | --- | --- | --- | --- | --- | --- | --- | --- | --- | --- | --- |
| CC[C@H](C)C(=O)O[C@H]1C[C@H](O)C=C2C=C[C@H](C)[C@H](CC[C@@H](O)C[C@@H](O)CC(=O)O)[C@H]21 | inactive | inactive | inactive | inactive | inactive | inactive | inactive | inactive | inactive | inactive | inactive | inactive | inactive | inactive | inactive |  |  |  |  |  |
| CCC=CC[C@H]1C(=O)CC[C@@H]1CC(=O)OC | inactive |  | inactive | inactive | inactive |  | inactive | inactive | 2350 nM (active) | inactive | inactive |  | inactive | inactive |  | inactive | inactive | inactive | 10500 nM (active) |  |
| Cc1ccc(S(=O)(=O)Nc2nc3ccccc3nc2Nc2ccc3nsnc3c2)cc1 | 911 nM (active) | 575 nM (active) | 1820 nM (active) | 182 nM (active) | 1290 nM (active) | 1440 nM (active) |  | 645 nM (active) | 11500 nM (active) |  |  |  | 7240 nM (active) |  | 575 nM (active) |  | 162 nM (active) | 407 nM (active) | 3630 nM (active) |  |
| CCOc1ccccc1N=Nc1c(C)[nH]n(-c2nc(-c3ccccc3)cs2)c1=O | inactive | inactive | inactive | 1660 nM (active) | inactive | 10500 nM (active) |  | 1660 nM (active) | 16600 nM (active) |  | inactive |  | 264 nM (active) | 7430 nM (active) | 13200 nM (active) |  | 9350 nM (active) | 18700 nM (active) | 8330 nM (active) | 4180 nM (active) |
| CC(C)C[C@@H](C(=O)N[C@H](C(=O)OC1CCCC1)c1ccccc1)[C@H](O)C(=O)NO | 4180 nM (active) |  | 5260 nM (active) |  |  |  |  | 20900 nM (active) | 18700 nM (active) |  |  | 23500 nM (active) | 18700 nM (active) | 16600 nM (active) | 20900 nM (active) | 1320 nM (active) | 2640 nM (active) | 2090 nM (active) | 23500 nM (active) | 18700 nM (active) |
| Cn1c(=O)c(-c2c(Cl)cccc2Cl)cc2cnc(Nc3cccc(C(=O)O)c3)nc21 | 209 nM (active) |  | inactive | 26.4 nM (active) |  | 4180 nM (active) |  | inactive |  |  | 83.3 nM (active) | 2090 nM (active) | inactive |  |  | 59 nM (active) | 526 nM (active) |  |  | 3320 nM (active) |
| NC1(C(=O)N[C@@H](CCO)c2ccc(Cl)cc2)CCN(c2ncnc3[nH]ccc23)CC1 | 118 nM (active) | 1870 nM (active) | 1050 nM (active) | 209 nM (active) | 7430 nM (active) | 2960 nM (active) | 7430 nM (active) | 418 nM (active) | inactive | 1180 nM (active) |  |  | 83.3 nM (active) |  | 83.3 nM (active) |  |  | 418 nM (active) | 10.5 nM (active) | 209 nM (active) |
| COc1cc(C=CC(=O)O)ccc1O | inactive | inactive |  |  |  | inactive |  |  |  |  |  | inactive | inactive |  |  | 4.2 nM (active) | inactive | inactive |  |  |
| C[C@H]1O[C@@H](n2cc(F)c(=O)[nH]c2=O)[C@H](O)[C@H]1O | 5260 nM (active) |  | 11800 nM (active) |  | 13200 nM (active) | inactive |  |  | 16600 nM (active) |  |  |  | inactive | inactive |  | inactive |  |  |  |  |
| CN1CCC(COc2cnc(-c3cccc(Cn4nc(-c5cccc(C#N)c5)ccc4=O)c3)nc2)CC1 | inactive | 8330 nM (active) | 372 nM (active) | inactive | 418 nM (active) | 33.2 nM (active) | 118 nM (active) | 74.3 nM (active) | 13200 nM (active) | 526 nM (active) |  | inactive | 52.6 nM (active) | inactive | 74.3 nM (active) |  |  |  | 59 nM (active) | 235 nM (active) |
| N#CC(=C1Nc2ccccc2S1)c1ccnc(OCc2ccc(CN3CCOCC3)cc2)n1 | 74.3 nM (active) |  | 5260 nM (active) |  | 5260 nM (active) | 2090 nM (active) |  | 235 nM (active) | 26400 nM (active) |  | 26.4 nM (active) |  | 4690 nM (active) |  | 1480 nM (active) | 5.9 nM (active) | 26.4 nM (active) | 59 nM (active) | 14800 nM (active) | 20900 nM (active) |
